This note sets out measurements from PubChem BioAssay (EPA / NIEHS).

SMILES strings stand for the structures. Results filed as inconclusive are left out. Activity calls are given as the source filed them. How the source made its calls: active means hit-call score of the fitted dose curve at least 0.9, where 1 is the maximum; inconclusive means response in the unintended direction; inactive means score below 0.9.

The AC50 is the concentration giving half of the maximal activity seen.

rat CYP2C13, Cyp2c13 (gene 171521), sequence (P20814 whole entry, looked up): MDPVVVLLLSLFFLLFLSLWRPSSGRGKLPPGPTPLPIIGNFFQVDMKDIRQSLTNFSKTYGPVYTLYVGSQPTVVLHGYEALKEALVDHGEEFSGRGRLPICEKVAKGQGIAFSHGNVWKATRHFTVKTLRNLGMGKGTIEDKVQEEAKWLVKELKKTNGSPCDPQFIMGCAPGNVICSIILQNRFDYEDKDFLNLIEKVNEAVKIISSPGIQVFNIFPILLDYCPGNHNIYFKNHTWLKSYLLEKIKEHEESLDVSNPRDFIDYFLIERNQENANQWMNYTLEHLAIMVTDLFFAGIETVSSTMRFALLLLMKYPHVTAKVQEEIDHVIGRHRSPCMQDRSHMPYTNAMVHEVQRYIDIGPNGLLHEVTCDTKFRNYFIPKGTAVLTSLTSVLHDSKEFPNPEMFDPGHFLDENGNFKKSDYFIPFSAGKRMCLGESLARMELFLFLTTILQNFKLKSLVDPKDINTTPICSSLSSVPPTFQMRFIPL

In the assay the target is rat CYP2C13, Cyp2c13 (gene 171521) (UniProt P20814). In words: NVS_ADME_rCYP2C13: NovaScreen (NVS) CYP450-related Enzyme Activity (ADME) Assay for rat CYP2C13 (AID 2283121). As to the method:
NVS_ADME_rCYP2C13 is a biochemical, single-readout assay that uses extracted gene-proteins in a cell-free assay. Measurements were taken 0.75 hour after chemical dosing in a 96-well plate.NVS_ADME_rCYP2C13 is one of one assay component(s) measured or calculated from the NVS_ADME_rCYP2C13 assay. It is designed to make measurements of enzyme activity, a form of enzyme reporter, as detected with fluorescence intensity signals by Fluorescence technology.Data from the assay component NVS_ADME_rCYP2C13 was analyzed into 1 assay endpoint. This assay endpoint, NVS_ADME_rCYP2C13, was analyzed in the positive analysis fitting direction relative to Acetonitrile as the negative control and baseline of activity. Using a type of enzyme reporter, loss-of-signal activity can be used to understand changes in the enzymatic activity as they relate to the gene Cyp2c13. Furthermore, this assay endpoint can be referred to as a primary readout, because this assay has produced multiple assay endpoints where this one serves a enzymatic activity function. To generalize the intended target to other relatable targets, this assay endpoint is annotated to the cyp intended target family, where the subfamily is xenobiotic metabolism.
Binding assays used specific radioligands (tritiated, iodinated) with non-radioactive competitive displacement ligands in agonist or antagonist protocols (as indicated) and various reference compounds and inhibitors to titrate specific binding to receptors and transporters. Most enzyme assays (CYPs, kinases, phosphatases, proteases, HDACs) used recombinant protein and specific substrates (fluorescence mostly, some colorimetric and radioactive) and inhibitors, followed by a biochemical separation of substrate and product. All assays for the biochemical HTS were initially run in duplicate at a single concentration (10 uM for CYP450 assays and 25 uM for all others). […] Each assay was run with positive and negative controls, and concurrent controls on every plate. The follow-up (secondary) screen tested active chemical-pairs in concentration series, as well as a few additional assays not tested in the primary screen, some selected negative inactives, and several cases re-run in the concentration series for confirmatory purposes.
For `CC(C1CC1)C(O)(Cn1cncn1)c1ccc(Cl)cc1` (stereo not given), the AC50 is 75.5 nM (active).
Same read-out and setting: for `CCCSP(=O)(OCC)Oc1ccc(Br)cc1Cl` (stereo not given) the value was 9490 nM (active); for `CCCOCC(=Nc1ccc(Cl)cc1C(F)(F)F)n1ccnc1`, 966 nM (active).
Regarding `COc1cccc(C(=O)NN(C(=O)c2cc(C)cc(C)c2)C(C)(C)C)c1C`, the AC50 was 2640 nM (active).
On the same count and under the same terms, next, `C[Si](Cn1cncn1)(c1ccc(F)cc1)c1ccc(F)cc1`: 173 nM (active).
On to `CCOC(=O)CC(SP(=O)(OC)OC)C(=O)OCC` (stereo not given), for which the compound was called inactive.
`CC1(C(=O)Nc2ccc(O)c(Cl)c2Cl)CCCCC1`: the AC50 was 1370 nM (active).
Still for that read-out and setting: next, `CCC(=O)Nc1ccc(Cl)c(Cl)c1`: 5420 nM (active).
On to `CSc1nc(NC(C)C)nc(NC(C)C)n1`, for which the AC50 is 7910 nM (active).
On the same count and under the same terms, for `FC(F)C(F)(F)OCC(Cn1cncn1)c1ccc(Cl)cc1Cl` (stereo not given) the value was 257 nM (active); for `CCOP(=S)(OCC)Oc1ccc([N+](=O)[O-])cc1`, 10000 nM (active).
Turning to `CC(=NC#N)N(C)Cc1ccc(Cl)nc1`, the call was inactive.
As for `C=C(C)[C@H]1Cc2c(ccc3c2O[C@@H]2COc4cc(OC)c(OC)cc4[C@@H]2C3=O)O1`, the AC50 was 2260 nM (active).
On the same count and under the same terms, for `CC(C)=CC1C(C(=O)OCN2C(=O)C3=C(CCCC3)C2=O)C1(C)C` (stereo not given) the value was 8970 nM (active); for `CC[C@H](C)[C@H]1O[C@]2(C=C[C@@H]1C)C[C@@H]1C[C@@H](C/C=C(\C)[C@@H](O[C@H]3C[C@H](OC)[C@@H](O[C@H]4C[C@H](OC)[C@@H](NC)[C@H](C)O4)[C@H](C)O3)[C@@H](C)/C=C/C=C3\CO[C@@H]4[C@H](O)C(C)=C[C@@H](C(=O)O1)[C@]34O)O2`, 6310 nM (active).
